Potency and affinity values are given separately. Results filed as inconclusive are left out. Activity calls are given as the source filed them.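 Rule for the calls: active = compound whose fitted half-maximal dose for signal loss lies within twice the top dose in every replicate test; inconclusive = tests disagree, or flat partial signal loss or poor fit; inactive = every test inactive, flat, rising or too weak.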
Each compound was assayed against Endoplasmic reticulum aminopeptidase 1 (Homo sapiens) (UniProt Q9NZ08) (assay: ERAP1 enzyme inhibitors, dose response, biochemical, fluorescence plate reader, dry powder (AID 1117292)). Settings: purified ERAP1, Leu-AMC fluorescence, 60 min; series mostly up to 50 µM.
Endoplasmic reticulum aminopeptidase 1 (Homo sapiens), sequence (Q9NZ08 whole entry, looked up): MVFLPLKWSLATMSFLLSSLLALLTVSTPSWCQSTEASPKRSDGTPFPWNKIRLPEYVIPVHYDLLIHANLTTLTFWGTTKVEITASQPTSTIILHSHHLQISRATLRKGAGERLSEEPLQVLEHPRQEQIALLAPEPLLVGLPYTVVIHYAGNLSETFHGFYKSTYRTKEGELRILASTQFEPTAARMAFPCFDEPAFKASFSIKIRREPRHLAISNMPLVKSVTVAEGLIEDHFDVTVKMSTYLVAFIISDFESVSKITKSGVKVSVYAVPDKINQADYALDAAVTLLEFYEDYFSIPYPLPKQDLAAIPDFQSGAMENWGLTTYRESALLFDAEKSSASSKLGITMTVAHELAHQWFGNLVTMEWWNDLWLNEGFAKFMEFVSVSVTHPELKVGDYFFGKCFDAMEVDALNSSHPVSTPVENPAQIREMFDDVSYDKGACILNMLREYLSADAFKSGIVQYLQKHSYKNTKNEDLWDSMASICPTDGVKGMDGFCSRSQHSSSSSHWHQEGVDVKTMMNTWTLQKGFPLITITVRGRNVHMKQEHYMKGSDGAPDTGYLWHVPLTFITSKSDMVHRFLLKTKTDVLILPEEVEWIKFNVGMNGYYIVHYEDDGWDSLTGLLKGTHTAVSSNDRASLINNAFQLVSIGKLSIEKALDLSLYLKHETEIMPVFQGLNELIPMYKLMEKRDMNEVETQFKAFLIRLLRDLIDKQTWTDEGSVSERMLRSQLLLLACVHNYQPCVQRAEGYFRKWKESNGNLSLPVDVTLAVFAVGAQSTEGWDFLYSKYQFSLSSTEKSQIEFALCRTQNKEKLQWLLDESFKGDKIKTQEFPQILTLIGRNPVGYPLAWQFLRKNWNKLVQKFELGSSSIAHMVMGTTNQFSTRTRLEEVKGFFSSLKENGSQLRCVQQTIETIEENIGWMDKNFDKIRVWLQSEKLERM

outcome, inactive:
CC(=O)N1CCN(C(=O)C2(NC(=O)Nc3ccc(C(C)C)cc3)CCCC2)CC1
COc1ccc(C(=O)O)cc1S(=O)(=O)Nc1cc(C(F)(F)F)ccc1N1CCOCC1
Cc1ccc(NC(=O)NC2(C(=O)N3CCNCC3)CCCCC2)cc1
Cc1ccccc1S(=O)(=O)Nc1cc(C(F)(F)F)ccc1N1CCCCC1
COc1ccc(C(=O)Nc2cc(C)ccc2N2CCCCC2)cc1S(=O)(=O)O
CC(=O)N1CCN(C(=O)C2(NC(=O)NCCc3ccccc3)CCCCC2)CC1
COc1ccc(S(=O)(=O)Nc2cc(C(F)(F)F)ccc2N2CCCCC2)cc1
CC(=O)N1CCN(C(=O)CNC(=O)Nc2ccc(C)cc2)CC1
COc1ccc(C(=O)Nc2cc(C(F)(F)F)ccc2N2CCOCC2)cc1S(=O)(=O)O
COc1ccc(C(=O)Nc2cc(C(F)(F)F)ccc2N2CCCCC2)cc1S(=O)(=O)O
CC(=O)N1CCN(C(=O)C2(NC(=O)Nc3cccc(C(F)(F)F)c3)CCCCC2)CC1
CC(=O)N1CCN(C(=O)C2CCCN2C(=O)Nc2ccc(C)cc2)CC1 (configuration not stated)
O=S(=O)(Nc1cc(C(F)(F)F)ccc1N1CCCCC1)c1ccc(F)cc1
CC(=O)N1CCN(C(=O)C2(NC(=O)NC(C)(C)C)CCCCC2)CC1
CC(=O)N1CCN(C(=O)C2(NC(=O)Nc3ccc(F)cc3)CCCCC2)CC1
CC(=O)N1CCN(C(=O)C2(NC(=O)Nc3cccc(F)c3)CCCCC2)CC1
COc1ccc(C(=O)Nc2cccc(C(F)(F)F)c2)cc1S(=O)(=O)O
O=[N+]([O-])c1cccc(S(=O)(=O)Nc2cc(C(F)(F)F)ccc2N2CCCCC2)c1
CC(=O)N1CCN(C(=O)C2(NC(=O)Nc3ccccc3)CCCC2)CC1
CC(=O)N1CCN(C(=O)C2(NC(=O)Nc3ccc(F)cc3)CCCC2)CC1
COc1ccc(C(=O)O)cc1S(=O)(=O)Nc1cc(C(F)(F)F)ccc1N1CCCCC1
COc1ccc(C(=O)Nc2ccccc2N2CCCCC2)cc1S(=O)(=O)O
